Among the data in PubChem BioAssay (EPA / NIEHS) are AC50 and outcome values, retold here.

Assay [1] in a line: ATG_CRE_CIS: Attagene CIS-FACTORIAL HepG2 Assay for human cAMP Responsive Element (CRE) binding protein 3 (AID 2282926). The settings on record: HepG2 CRE cis-reporter, Attagene multiplexed mRNA; actives raise or lower the signal. In outline: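 Induced reporter mRNA from a CRE cis element, measured in HepG2 among many multiplexed units at 24 h. Detection used RT-PCR plus capillary electrophoresis of fluorescent fragments; DMSO served as negative control.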

Assay [2] concerns the target CCAAT/enhancer-binding protein beta (Homo sapiens) (UniProt P17676). The experiment in a line: ATG_C_EBP_CIS: Attagene CIS-FACTORIAL HepG2 Assay for human CCAAT/Enhancer Binding Protein (C/EBP) beta (AID 2282927). To be noted: HepG2 Attagene cis-factorial transcription factor reporter; actives raise or lower the signal. In outline: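 Following a 24 h incubation with test chemical, transfected HepG2 cells yielded RNA whose reporter transcripts were quantified by RT-PCR and fluorescent capillary electrophoresis, with DMSO serving as baseline for bidirectional fitting.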

Assay [3] is described as follows: ATG_CMV_CIS: Attagene CIS-FACTORIAL HepG2 Assay for human CMV (Internal Marker) (AID 2282928).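 Further: endpoint acts as a background internal control marker rather than a target.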 The settings on record: HepG2 CMV promoter reporter, transcription factor profiling; actives raise or lower the signal. In outline:
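Fluorescence intensity of RT-PCR-derived reporter fragments, resolved by capillary electrophoresis, gives the signal. HepG2 liver cells bearing transfected cis-element reporters were treated 24 h; activity in either direction was fit relative to DMSO-treated controls.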

Assay [4] in a line: ATG_DR4_LXR_CIS: Attagene CIS-FACTORIAL HepG2 Assay for human Liver X Receptor (LXR), DR4 submotif (AID 2282929). The settings on record: HepG2 Attagene DR4 cis-reporter, mRNA transcription; actives raise or lower the signal. In outline:
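HepG2 cells were transiently transfected with multiple cis-regulated reporter units and dosed for 24 hours. The DR4 reporter mRNA was quantified by RT-PCR, 6-FAM labelling and capillary electrophoresis. Bidirectional fits used DMSO as baseline.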

Assay [5] addresses Aryl hydrocarbon receptor (Homo sapiens) (UniProt P35869). The experiment in a line: ATG_Ahr_CIS: Attagene CIS-FACTORIAL HepG2 Assay for human Aryl Hydrocarbon Receptor (Ahr) (AID 2282930). To be noted: HepG2 AhR cis-factorial reporter transcription; actives raise or lower the signal. In outline: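 Values derive from bidirectional fitting against DMSO negative control. Underlying signal: cis-element reporter mRNA in transiently transfected HepG2, harvested 24 h post-dose and measured by RT-PCR plus capillary electrophoresis.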

The nature of assay [6]: ATG_AP_1_CIS: Attagene CIS-FACTORIAL HepG2 Assay for human Activator Protein 1 (AP-1) (AID 2282931). To be noted: HepG2 Attagene cis-factorial AP-1 reporter mRNA; actives raise or lower the signal. In outline: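 HepG2 cells transiently transfected with cis-element-driven reporter transcription units, dosed for 24 hours. Reporter mRNA measured by RT-PCR, 6-FAM labelling, HpaI digestion and capillary electrophoresis. Bidirectional fitting against DMSO baseline.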

Assay [7] can be described thus: ATG_AP_2_CIS: Attagene CIS-FACTORIAL HepG2 Assay for human Activator Protein 2 (AP-2) (AID 2282932). The settings on record: HepG2 AP-2 cis-reporter, Attagene transcription factor profiling; actives raise or lower the signal. In outline: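 Assay in transfected HepG2 with promoter-regulated reporters, 24 h incubation after dosing. Signal is reporter mRNA fluorescence (RT-PCR, capillary electrophoresis), analysed for both increases and decreases relative to DMSO controls.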

Assay [8] is described as follows: ATG_BRE_CIS: Attagene CIS-FACTORIAL HepG2 Assay for human Bone Morphogenetic Protein (BMP) Response Element (BRE) (AID 2282933). To be noted: HepG2 BMP response element reporter, Attagene transcription factor profiling; actives raise or lower the signal. In outline: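 Multiplexed cis-reporter assay, HepG2, 24 h exposure. mRNA from reporter units quantified via RT-PCR/CE; DMSO baseline; bidirectional curve fit.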

In assay [9] the target is Retinoic acid receptor alpha (Homo sapiens) (UniProt P10276). Put plainly: ATG_DR5_RAR_CIS: Attagene CIS-FACTORIAL HepG2 Assay for human Retinoic Acid Receptor Alpha (RARE), DR5 submotif (AID 2282934). To be noted: HepG2 Attagene cis-factorial RARE DR5 reporter, mRNA; actives raise or lower the signal. The gist of the method:
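Endpoint fitted in both directions relative to DMSO as negative control. It reflects DR5 cis-element reporter mRNA induction in transiently transfected HepG2 cells, measured 24 h after dosing through RT-PCR and fluorescent capillary electrophoresis.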

Assay [10] in a line: ATG_E_Box_CIS: Attagene CIS-FACTORIAL HepG2 Assay for human Enhancer Box (E-box) (AID 2282936). The settings on record: HepG2 E-box cis-reporter transcription, actives raise or lower the signal. The gist of the method: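 Measured 24 h post-dosing in HepG2 cells transfected with multiple cis-regulated reporter units, signal being reporter mRNA induction detected by fluorescent RT-PCR with capillary electrophoresis; gain or loss fitted against DMSO.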

Assay [11] can be described thus: ATG_M_61_CIS: Attagene CIS-FACTORIAL HepG2 Assay for M61 Transcription Factor (Internal Marker) (AID 2282937). To be noted: HepG2 Attagene CIS-FACTORIAL M61 internal marker reporter; actives raise or lower the signal. The gist of the method:
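HepG2 cells transiently transfected with multiplexed cis-promoter reporter units reporting endogenous transcription factor activity, measured 24 h after dosing. Reporter mRNA quantified by RT-PCR and capillary electrophoresis; bidirectional fit against DMSO baseline.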

Assay [12] is described as follows: ATG_EGR_CIS: Attagene CIS-FACTORIAL HepG2 Assay for human Early Growth Response 1 (EGR1) (AID 2282938). To be noted: HepG2 Attagene CIS-FACTORIAL EGR reporter mRNA; actives raise or lower the signal. In outline: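 HepG2 cells transiently transfected with cis-element-driven multiplexed reporter units, dosed for 24 h. EGR1-element reporter mRNA quantified by RT-PCR, 6-FAM labelling, HpaI digestion and capillary electrophoresis; bidirectional fit versus DMSO.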

A short description of assay [13]: ATG_M_19_CIS: Attagene CIS-FACTORIAL HepG2 Assay for M19 Transcription Factor (Internal Marker) (AID 2282939). To be noted: HepG2 Attagene CIS-FACTORIAL M19 internal marker reporter; actives raise or lower the signal. The gist of the method: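 Signals come from fluorescence of labelled reporter-specific PCR fragments resolved by capillary electrophoresis, following 24 h treatment of HepG2 cells transfected with cis-promoter reporter units; activity was fitted in both directions relative to DMSO.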

Assay [14] is described as follows: ATG_ERE_CIS: Attagene CIS-FACTORIAL HepG2 Assay for Estrogen Response Element (ERE) (AID 2282940). The settings on record: HepG2 ERE cis-reporter, Attagene RNA transcript; actives raise or lower the signal. The gist of the method:
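Fluorescence of capillary-separated, FAM-labelled reporter cDNA fragments indicates reporter mRNA levels in HepG2 cells exposed to chemicals for 24 h. Transient transfection with cis-regulated units; data fitted in both directions against DMSO.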

Assay [15] can be described thus: ATG_Ets_CIS: Attagene CIS-FACTORIAL HepG2 Assay for human Erythroblast Transformation Specific (ETS) (AID 2282941). The settings on record: HepG2 ETS cis-reporter transcription, actives raise or lower the signal. The gist of the method:
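Multiplexed reporter transcript profiling: HepG2, 24 h treatment, total RNA to cDNA, PCR, 6-FAM labelling, HpaI cut, capillary electrophoresis. Gain- or loss-of-signal fitted against DMSO.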

The target in assay [16] is Hepatocyte nuclear factor 3-beta (Homo sapiens) (UniProt Q9Y261). Put plainly: ATG_FoxA2_CIS: Attagene CIS-FACTORIAL HepG2 Assay for human Forkhead box A2 (FOXA2) (AID 2282942). To be noted: HepG2 cis-reporter transcription factor activity, 24 h; actives raise or lower the signal. In outline:
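HepG2 transiently transfected with a multiplexed cis-promoter reporter library read endogenous FOXA2 activity. After 24 h compound exposure, reporter mRNA was quantified by RT-PCR, HpaI digestion and capillary electrophoresis. Bidirectional fit against DMSO.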

Assay [17] can be described thus: ATG_FoxO_CIS: Attagene CIS-FACTORIAL HepG2 Assay for human Forkhead box O (FoxO) (AID 2282943). To be noted: HepG2 Attagene cis-reporter, FoxO element, mRNA; actives raise or lower the signal. In outline:
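Values reflect reporter mRNA induction or loss in HepG2 cells 24 h post-dosing, fitted bidirectionally with DMSO as negative control and baseline. Detection used RT-PCR and fluorescence capillary electrophoresis.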

Assay [18] can be described thus: ATG_GATA_CIS: Attagene CIS-FACTORIAL HepG2 Assay for human GATA Binding Protein (AID 2282944). The settings on record: HepG2 GATA cis-element reporter, Attagene multiplex mRNA; actives raise or lower the signal. In outline: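 After transfecting HepG2 cells with multiple cis-regulated reporter units, chemicals are dosed for 24 h; isolated RNA undergoes RT-PCR and fluorescent labeling before capillary electrophoresis, with activity expressed against DMSO.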

The nature of assay [19]: ATG_GLI_CIS: Attagene CIS-FACTORIAL HepG2 Assay for human Zinc Finger Protein GLI1 (AID 2282945). The settings on record: HepG2, Attagene cis-factorial reporter mRNA, GLI element; actives raise or lower the signal. In outline: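 HepG2 cells transiently transfected with cis-promoter multiplexed reporter units report endogenous transcription factor activity. After 24 h chemical exposure, reporter mRNA was quantified by RT-PCR, 6-FAM labelling, HpaI digestion and capillary electrophoresis, with bidirectional fitting against DMSO.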

Assay [20] deals with Transcription factor E2F1 (Homo sapiens) (UniProt Q01094). The experiment in a line: ATG_E2F_CIS: Attagene CIS-FACTORIAL HepG2 Assay for human E2F Transcription Factor 1 (AID 2282935). To be noted: HepG2 Attagene cis-reporter, E2F reporter RNA transcripts; actives raise or lower the signal. In outline:
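In this cis-factorial format, endogenous factor activity drives transfected reporters in HepG2; transcripts collected at 24 h are quantified by fluorescence after RT-PCR and capillary separation.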

Where a structure was tested more than once in an assay, its records may differ in their call. Activity calls are given as the source filed them. How the source made its calls: active means hit-call score of the fitted dose curve at least 0.9, where 1 is the maximum; inactive means score below 0.9.

Sequence of CCAAT/enhancer-binding protein beta (Homo sapiens) (P17676 whole entry, looked up): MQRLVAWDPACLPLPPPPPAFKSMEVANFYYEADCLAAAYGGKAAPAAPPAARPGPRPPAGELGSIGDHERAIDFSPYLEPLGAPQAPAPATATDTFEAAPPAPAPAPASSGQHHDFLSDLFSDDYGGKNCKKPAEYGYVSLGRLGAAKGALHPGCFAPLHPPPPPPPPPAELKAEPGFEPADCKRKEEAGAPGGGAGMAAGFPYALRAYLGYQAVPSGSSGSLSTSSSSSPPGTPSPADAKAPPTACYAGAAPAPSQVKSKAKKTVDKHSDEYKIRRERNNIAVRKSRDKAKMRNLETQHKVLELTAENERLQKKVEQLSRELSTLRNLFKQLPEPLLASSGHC
Sequence of Hepatocyte nuclear factor 3-beta (Homo sapiens) (Q9Y261 whole entry, looked up): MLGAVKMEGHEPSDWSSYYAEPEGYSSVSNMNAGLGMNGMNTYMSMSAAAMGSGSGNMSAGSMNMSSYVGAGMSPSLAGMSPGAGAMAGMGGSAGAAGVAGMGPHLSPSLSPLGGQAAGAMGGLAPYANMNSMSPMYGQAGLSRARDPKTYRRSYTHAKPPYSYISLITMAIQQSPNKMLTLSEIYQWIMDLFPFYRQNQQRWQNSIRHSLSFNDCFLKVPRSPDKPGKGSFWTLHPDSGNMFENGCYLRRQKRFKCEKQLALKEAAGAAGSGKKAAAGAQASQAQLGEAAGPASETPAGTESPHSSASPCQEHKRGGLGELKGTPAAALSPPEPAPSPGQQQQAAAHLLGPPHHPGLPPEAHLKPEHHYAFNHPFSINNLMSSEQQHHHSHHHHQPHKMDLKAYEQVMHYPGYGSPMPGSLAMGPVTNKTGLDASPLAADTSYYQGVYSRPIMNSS
Sequence of Retinoic acid receptor alpha (Homo sapiens) (P10276 whole entry, looked up): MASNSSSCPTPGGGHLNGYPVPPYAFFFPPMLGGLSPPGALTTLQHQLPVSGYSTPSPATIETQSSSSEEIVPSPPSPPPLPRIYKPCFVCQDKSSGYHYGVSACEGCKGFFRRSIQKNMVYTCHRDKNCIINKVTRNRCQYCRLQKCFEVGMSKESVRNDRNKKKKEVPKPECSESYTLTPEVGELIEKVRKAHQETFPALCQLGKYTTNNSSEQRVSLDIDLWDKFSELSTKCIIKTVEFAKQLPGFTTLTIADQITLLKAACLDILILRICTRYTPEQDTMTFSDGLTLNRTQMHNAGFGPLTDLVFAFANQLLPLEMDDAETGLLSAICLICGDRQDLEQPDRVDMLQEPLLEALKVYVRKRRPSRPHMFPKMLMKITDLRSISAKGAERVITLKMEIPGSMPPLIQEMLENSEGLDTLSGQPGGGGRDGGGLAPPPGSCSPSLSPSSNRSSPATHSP
Sequence of Transcription factor E2F1 (Homo sapiens) (Q01094 whole entry, looked up): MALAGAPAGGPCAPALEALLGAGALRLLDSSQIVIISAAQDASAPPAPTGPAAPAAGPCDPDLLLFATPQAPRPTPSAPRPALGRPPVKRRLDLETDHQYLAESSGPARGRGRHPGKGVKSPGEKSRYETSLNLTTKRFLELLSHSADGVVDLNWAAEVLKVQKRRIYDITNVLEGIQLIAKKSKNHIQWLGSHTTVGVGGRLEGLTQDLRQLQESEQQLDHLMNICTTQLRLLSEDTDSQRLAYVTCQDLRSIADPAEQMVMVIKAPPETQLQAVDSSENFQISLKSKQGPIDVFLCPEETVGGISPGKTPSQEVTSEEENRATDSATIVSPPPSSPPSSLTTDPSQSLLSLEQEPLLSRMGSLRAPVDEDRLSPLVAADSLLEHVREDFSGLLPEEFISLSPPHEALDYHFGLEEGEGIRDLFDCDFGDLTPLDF
Sequence of Aryl hydrocarbon receptor (Homo sapiens) (P35869 whole entry, looked up): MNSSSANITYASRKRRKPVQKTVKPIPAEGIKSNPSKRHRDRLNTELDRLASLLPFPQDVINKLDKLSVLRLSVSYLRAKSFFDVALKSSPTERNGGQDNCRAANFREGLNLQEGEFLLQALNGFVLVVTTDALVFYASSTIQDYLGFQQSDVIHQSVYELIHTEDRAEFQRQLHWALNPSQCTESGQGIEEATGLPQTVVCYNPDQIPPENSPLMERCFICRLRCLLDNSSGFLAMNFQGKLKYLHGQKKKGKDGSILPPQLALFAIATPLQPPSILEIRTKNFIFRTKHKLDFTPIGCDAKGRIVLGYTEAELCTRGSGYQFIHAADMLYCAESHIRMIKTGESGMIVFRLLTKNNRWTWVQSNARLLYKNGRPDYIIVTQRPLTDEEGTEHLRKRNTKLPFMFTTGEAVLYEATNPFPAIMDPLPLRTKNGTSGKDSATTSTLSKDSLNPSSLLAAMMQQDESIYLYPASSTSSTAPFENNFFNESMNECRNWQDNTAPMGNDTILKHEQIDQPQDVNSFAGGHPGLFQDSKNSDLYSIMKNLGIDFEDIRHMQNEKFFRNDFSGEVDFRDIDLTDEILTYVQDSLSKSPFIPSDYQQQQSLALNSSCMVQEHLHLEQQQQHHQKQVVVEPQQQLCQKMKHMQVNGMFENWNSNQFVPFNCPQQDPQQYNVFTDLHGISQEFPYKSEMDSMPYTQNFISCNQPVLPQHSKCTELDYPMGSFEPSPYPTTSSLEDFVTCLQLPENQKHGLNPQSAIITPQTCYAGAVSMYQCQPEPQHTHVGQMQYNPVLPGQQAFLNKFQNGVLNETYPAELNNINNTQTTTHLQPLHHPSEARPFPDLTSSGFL

As usually defined, the AC50 is the concentration giving half of the maximal activity seen. In the case of `O=C(Nc1ccc(Cl)cc1)Nc1ccc(Cl)c(Cl)c1`, the AC50 in assay [1] is 4.04 µM (active); in assay [4], 10.5 µM (active); in [6], 10.5 µM (active); in assay [8], 5.32 µM (active). In addition, the result in assay [2], in [3], in assay [5], in assay [7], in assay [9] and in [10] was inactive. Moreover, the outcome in assay [11], in [12], in assay [13], in [14], in [15] and in assay [16] was inactive. Further, the molecule was called inactive in [17], in assay [18] and in assay [19].
With `NC(=O)c1nc(-c2cccc(-c3cc(F)ccc3OCC(F)(F)C(F)(F)F)c2)n[nH]1`, the AC50 in assay [1] is 27.7 µM (active); in [3], 12.1 µM (active); in assay [4] it was 44.4 µM (active); in assay [6], 24 µM (active); in [8], 19.8 µM (active); in assay [12], 40.2 µM (active). Further, the outcome in assay [2], in assay [5], in [7], in assay [9], in [10] and in assay [11] was inactive. Further, the outcome in assay [13], in [14], in assay [15], in assay [16], in assay [17] and in assay [18] was inactive. The result in assay [19] was inactive.
As to `CC[C@H](NC(=O)c1cc(F)ccc1NS(=O)(=O)c1cccc2cccnc12)c1ccccc1`, the call in [1], in [2], in [3], in assay [4], in assay [5] and in assay [6] was inactive. For the same molecule, the call in assay [7], in assay [8], in assay [9], in assay [20], in assay [10] and in assay [11] was inactive. Also, the molecule was classed as inactive in assay [12], in [13], in assay [14], in assay [15], in assay [16] and in [17]. Moreover, the molecule was called inactive in assay [18] and in assay [19].
In the case of `CCCCOC(=O)c1ccc(O)cc1`, the AC50 in assay [1] was 72.6 µM (active); in assay [2], 100 µM (active); in assay [7], 136 µM (active); in assay [8], 166 µM (active) [middle of 4 runs]; in assay [10] it was 138 µM (active); in [15], 157 µM (active). The AC50 in assay [18] is 164 µM (active); in assay [19], 125 µM (active). The result in [1], in [2], in [3], in assay [5], in assay [6] and in assay [7] was inactive. The outcome in assay [9], in [20], in [10], in assay [11], in assay [13] and in assay [15] was inactive. The result in [16], in [17], in assay [18] and in [19] was inactive.
